Measurements reported in PubChem BioAssay (NCATS).
Results filed as inconclusive are left out. Unmarked numbers belong to inactive results. The source made the active and inactive calls. Calls come from the whole dose curve; as a rule, active = well fitted cell-killing curve with a large enough effect; inconclusive = small, poorly fitted or top-dose-only effect; inactive = no such curve, though single readings can be large or run the other way. Peptide text beside a SMILES is read from it.

Experiment: qHTS of pediatric cancer cell lines to identify multiple opportunities for drug repurposing: Primary screen for Rh30 cells (AID 1347107); note: nearly all actives have a fitted effect of over 75% in size
Settings: Rh30 rhabdomyosarcoma viability, CellTiter-Glo luminescence, 48 h; series mostly up to 46 µM; activity change, negative = cytotoxic: at the top concentration
Description: Drug repurposing or repositioning has been offered as a strategy for drug development in oncology programs. This approach has special potential for childhood cancers and other rare or orphan diseases, where the expected return on new drug development has been a disincentive to pharmaceuticals.
In this project we exploit the poly-pharmacology of drugs to discover new indications via phenotypic screening of a panel of 19 well-characterized cell lines derived from solid tumors seen in children and adolescents. The goal is to identify approved drugs with previously unrecognized anticancer properties that has the potential to reveal new mechanisms and biological processes involved in carcinogenesis or drug resistance. We employed a titration-based paradigm (quantitative high-throughput screening or qHTS), where all compounds were tested at multiple concentrations for their effect on cell viability. Concentration-response curves (CRCs) were derived directly from the primary screen, and both potency and efficacy values were used to identify compounds with robust bioactivity profiles. We screened the NIH Chemical Genomics Center (NCGC) Pharmaceutical Collection (NPC) and Mechanism Interrogation Plate (MIPE) small molecule collections of approved and investigational compounds against these cell lines; and measured metabolically active cells after 48 hours of compound treatment as a proxy for cell viability.
Assay Submitter: Nathalia J. Martinez, National Center for Advancing Translational Sciences, National Institutes of Health, Rockville, MD, USA; email: natalia.martinez@nih.gov
[1] Shen, M et al. Quantitative high-throughput phenotypic screening of pediatric cancer cell lines identifies multiple opportunities for drug repurposing. Oncotarget 2017 Dec 19;9(4):4758-4772. PMID 29435139.
The cells were obtained from University of North Carolina (UNC), Pediatric Preclinical Testing Program (PPT), and Coriell Institute (CI).
qHTS cell viability assay:
Cells were assayed in growth media at a density of 500-1,000 cells/well. Five microliters of cells were dispensed into 1,536-well, white, solid-bottom, TC-treated plates (Greiner Bio One) using a multidrop dispenser and incubated at 37 degrees C, 5% CO2, under a humidified atmosphere for 5 hours. Twenty-three nanoliters of compounds and controls (neutral control DMSO or positive control bortezomib at final concentration of 2.3 µM) were subsequently transferred by Kalypsys pintool. For primary screens, the MIPE collection was tested at 11-point dilutions (final concentrations range from 0.78 nM to 46 µM) and the NPC collection at 8-point dilutions (final concentrations range from 0.59 nM to 46 µM). Compounds tested in follow-up screens were assayed at 11-point dilutions. Cells were incubated for 48 hours, followed by addition of 3 µL of CellTiter-Glo (Promega). After a 15 min incubation at room temperature, samples were analyzed for luminescence intensity using a ViewLux High-throughput CCD imager equipped with clear filters.
% is set by controls: 0 for no effect and ±100 for the full control effect.

| Compound | Potency | activity change, negative = cytotoxic |
| --- | --- | --- |
| O=C1CCc2ccc(OCCCCN3CCN(c4cccc(Cl)c4Cl)CC3)cc2N1 | inactive |  |
| Cc1ccc(C(=O)c2cc(O)c(O)c([N+](=O)[O-])c2)cc1 |  | 14.8% |
| Cc1nc(-c2ccc(OCC(C)C)c(C#N)c2)sc1C(=O)O | inactive |  |
| CCCCc1ccc2nc(NC(=O)OC)[nH]c2c1 | inactive |  |
| NCCCCNCCCN |  | 11.5% |
| O=c1ccc2ccc(O)c(O)c2o1 |  | 0.492% |
| O=C1NC(=O)C(c2ccccc2[N+](=O)[O-])=C1Nc1ccc(O)c(Cl)c1 |  | 14.1% |
| O=C(O)CCNC(=O)c1ccc(N=Nc2ccc(O)c(C(=O)O)c2)cc1 | inactive |  |
| COC(=O)[C@H](Cc1ccccc1)NC(=O)[C@@H](N)CC(=O)O (H-Asp-Phe-OMe) | inactive |  |
| Nc1cccc2c1CN(C1CCC(=O)NC1=O)C2=O (stereo not given) | inactive |  |
| CC(C)c1ccc2oc3nc(N)c(C(=O)O)cc3c(=O)c2c1 | inactive |  |
| Nc1nc(OCc2ccccc2)c2[nH]cnc2n1 |  | 13.7% |
| COC(=O)C1=C(C)NC(C)=C(C(=O)OCCCN2CCC(c3ccccc3)(c3ccccc3)CC2)C1c1cccc([N+](=O)[O-])c1 (stereo not given) | inactive |  |
| O=C(CCc1ccc(O)cc1)c1c(O)cc(O)cc1O |  | 3.77% |
| Cc1cc2c(s1)Nc1ccccc1N=C2N1CCN(C)CC1 | inactive |  |
| C[C@@H](c1ncncc1F)[C@](O)(Cn1cncn1)c1ccc(F)cc1F |  | 4.1% |
| CC[C@]1(O)C[C@H]2CN(CCc3c([nH]c4ccccc34)[C@@](C(=O)OC)(c3cc4c(cc3OC)N(C=O)[C@H]3[C@@](O)(C(=O)OC)[C@H](OC(C)=O)[C@]5(CC)C=CCN6CC[C@]43[C@@H]65)C2)C1 | inactive |  |
| O=c1c(O)c(-c2cc(O)c(O)c(O)c2)oc2cc(O)cc(O)c12 |  | -0.553% |
| CC(C)(S)[C@@H](N)C(=O)O |  | 27.1% |
| O=C(O)c1cccc(-c2noc(-c3ccccc3F)n2)c1 | inactive |  |

| Compound | Potency | activity change, negative = cytotoxic |
| --- | --- | --- |
| Cc1nc2n(c(=O)c1CCN1CCC(c3noc4cc(F)ccc34)CC1)CCCC2 | inactive |  |
| OC(CN1CCN(c2cccc(Cl)c2)CC1)C(c1ccccc1)c1ccccc1 (stereo not given) |  | 9.84% |
| CCCCC(CC)COC(=O)C(C#N)=C(c1ccccc1)c1ccccc1 (stereo not given) |  | 7.32% |
| CCC(C)(Oc1ccc(C2(c3ccc(OC(C)(CC)C(=O)O)cc3)CCCCC2)cc1)C(=O)O (stereo not given) |  | 23.4% |
| Cc1ccc(NC(=O)c2ccc(CN3CCN(C)CC3)cc2)cc1Nc1nccc(-c2cccnc2)n1 | inactive |  |
| Cc1cccc(C)c1OCC(=O)N[C@@H](Cc1ccccc1)[C@@H](O)C[C@H](Cc1ccccc1)NC(=O)[C@H](C(C)C)N1CCCNC1=O |  | 3.22% |
| O=C(CS(=O)Cc1ccco1)NCC=CCOc1cc(CN2CCCCC2)ccn1 (stereo not given) |  | 14.6% |
| Cc1ccc(C)c(OCCCC(C)(C)C(=O)O)c1 |  | 24% |
| CCC1=C(C)CN(C(=O)NCCc2ccc(S(=O)(=O)NC(=O)NC3CCC(C)CC3)cc2)C1=O (stereo not given) | inactive |  |
| O=C(O)c1cccnc1Nc1cccc(C(F)(F)F)c1 | inactive |  |
| Clc1ccc2c(N3CCN(CCCN4CCN(c5ccnc6cc(Cl)ccc56)CC4)CC3)ccnc2c1 |  | 24% [at 16.1 µM] |
| COc1cc2c(cc1OC)C1CC(=O)C(CC(C)C)CN1CC2 (stereo not given) |  | 22.2% |
| Cc1cc(=O)oc2cc(O)ccc12 |  | 4.51% |
| COc1ccc2cc([C@H](C)C(=O)O)ccc2c1 | inactive |  |
| c1cnc2cc3c(cc2n1)C1CNCC3C1 |  | 23.4% |
| COC(=O)N[C@H](C(=O)N[C@@H](Cc1ccccc1)[C@@H](O)CN(Cc1ccc(-c2ccccn2)cc1)NC(=O)[C@@H](NC(=O)OC)C(C)(C)C)C(C)(C)C | inactive |  |
| Cc1cccc(-c2[nH]ncc2-c2ccc3ncccc3n2)n1 |  | 6.18% |
| N[C@@H](Cc1cc(I)c(Oc2cc(I)c(O)c(I)c2)c(I)c1)C(=O)O | inactive |  |
| CCOc1cc(CC(=O)N[C@@H](CC(C)C)c2ccccc2N2CCCCC2)ccc1C(=O)O |  | 30% |
| Oc1ccc(OCc2ccccc2)cc1 |  | 15.8% |
